Source: the supplement of paper PMC12632987
The full ranking holds about 4,500 sequences; the median of “median log2 fold change of GCK-ALFA target abundance (FLAG IP / Myc IP barcode read proportion)” is about 0.078, and the lowest 2% start at about -0.6. Many of the other results were omitted from the sample, so the lowest values are more common in it than they were.

B1: GBRAP_196_5416 (protein)
chain: KYLEEIKELEKESEEEVKDIELSDWTIVVNFTPENLEEEAEKTAEIAKDLGNPEIVIVHDGTLEEMLEALKLLREKLKEKGVVSKISVDSRAREEAEEKA
B2: GBRAP_84_7000 (protein)
chain: MREEEIEKLVDYLAENSSLELLKKLYVYLLLKNDNKGATRLLSYLLEKDPEAAAEALDKATEAALEEKEEEVKKELLELAKKEGEEIYKKVKKLIELLEE
B3: GBRAP_160_4655 (protein)
chain: SAELEELLEKIREIFEEALEMMKGETHEQRVAIARVMKGDVILLLEESPSVSDETVDEVDEVMDELVETIEENPDWTDEEIEEKIDEALEEIEEILEEDF
B4: GBRAP_11_2732 (protein)
chain: KKEKLEEIRELAERLAELLQRLIEEGPEDEELRREAEEQLRKLEELVKEYGDEDLKKLVEIIREEWERAQEDPETAVEHLRNALAAARVLAGQVLLEIEE
B5: GBRAP_128_3559 (protein)
chain: SVEERVEKAKELLEKIKNSDVEEARKYAEELAKLLEEADEESLEAIVETILERLPELSVEHLDVLADVFRERIPEADPRTAEALAEIQVEALNEAEEKEE
B6: GBRAP_128_3586 (protein)
chain: SVEAVRAETRALMAAMKTADDATAKALATELAARFTTLSLEEAEAAAEVIEEELPGLSAEHLDILADALRAALPAMTPEKAELAADVLVAALNEAEEKDE
B7: GBRAP_166_4874 (protein)
chain: GLEELLEKARKEIRELLKKASEADDEERVELYIEIGEIIEELREAGAPKEAILELVREALKEAKELGLDVRLLAGIIINVTDFDEEEIDELDKIVEEVLK
B8: GBRAP_11_2667 (protein)
chain: KKEVYKKAAELAKELAKTVKKLIEEGIDNEELIKKAEELLKELKELAKKELDKASQKEVEVLEEIWKEAKEDKENSLKYWELLLAGARVLEGNFLLEYDE
B9: GBRAP_160_4272 (protein)
chain: SPEREELIEDIEEDREEILELVDKISPEEVRNFAVTSLGSHLLEAIDLGLVTDEQEDELMEIVDELEKELKEAENASKEEIKKIITEHYDKAIEILKKAK
B10: GBRAP_166_4873 (protein)
chain: HMEELLKKAEKEIEKLLKEASEADEEEQVELYIEIGEIIEELKEAGASLEDILELIERTLKEAKKLGLDVKKLAGIIINVTDFNEEEIDKIDEIVEKVLK
B11: GBRAP_14_3780 (protein)
chain: MEKIEEIIREKAEEIIELLTEIAPEKAEEITEIVEEVVERTIARIKETGNAEEAAEEGRDELLARIAELTADLPAETRARMLAVVAVEFGQAILEIEELL
B12: GBRAP_125_2986 (protein)
chain: EEEELLEDLREIFKALGLSEEDAEEAVKLAREFSLKQTLYALMAALGAEEVADAVAKLTEEQAKEVVKEASEYIKKNPNITPEEVVELLLELAKKQLAKA
B13: GBRAP_78_6666 (protein)
chain: ELEKIIDETLELLTEVIRASKSLPPEVQEAVLDEAVEAATELEEIEEEGPNLEELEEAIKHLEKLLELLEKNKSPELEPLIEKLKKQIEKLKKAKEELEK
B14: GBRAP_95_7066 (protein)
chain: EEDREIAEDLIDTAEDLVEIGLYEQAARAAKAAVEVLKEIGETGELALRAAEVLVKVAEATGDEEAAEAAKEVLERIREAGGDEERIKELEKRLEEAKKK
B15: GBRAP_184_5265 (protein)
chain: KVLERTIKAENVEELIAKMEEVRKEALATGADVIILLEVEKLTKEMIDALFAQLKALRDAGYKGKITVGIDADLTEEMIDYVIKKADEAGVNVVLAISEE
B16: GBRAP_84_6999 (protein)
chain: STDEEIIELAKEIFDRVKGEAAVKILALVLLKVTGETATRILNYALERDPQVAYDALSLAYEVVSEDKEEELEEEARRLMAEESPEVRAKFERLLELMKA
B17: GBRAP_128_3320 (protein)
chain: MDEELLAEFKELAEAAKKADLPTLAKLTAEMVALIGQADAETREEMAEIFRKALEELDAEKLDVVADTLRAEMPKLDPEAARVVADLAVDALNLAEEKEE
B18: GBRAP_11_2689 (protein)
chain: KKEKLEEGAKLAEKGAELVERLLREGVDNEELLAELEKTLEELLKLAKKHASPASQKLTEDIKETWKRLLADPENAEEYARELLAGLRVLAGQYLLEIEE
B19: GBRAP_137_3670 (protein)
chain: MIRVEVELENGLAFARITVEGSPEELERAAEIAEDIAGEIPDLAVSVKLTEEGRLEIDVFGTPESVEAFLRRLAERLDRTVEVTTRDEETGEVRRRVIRP
B20: GBRAP_184_5066 (protein)
chain: SVAEETLEVRDLAEARAKLAALRAAVADHRGDLVVHLVLPEFDREIVALVLEGLAEIRAAGYARRVTVGLDADLTEEEADFAIELADAAGVNLTLALPEE
B21: GBRAP_95_7084 (protein)
chain: EEELEEAEALMATAVDLYDAGLEEQAARAIRDALDELEELGYKVADKELLERLLRHFVALALRHFDAEEVERALALAEASGAPAEIIAALRAALAALRAA
B22: GBRAP_79_6747 (protein)
chain: GVEEARRALVEALRVVLPDLTEEEAAEAVASDEALRAALLRAGISEEMAAELLEAIDAIPELAAERFRRTVERMEGLEPEDRRDVLEATIAAVIYEAEQR
B23: GBRAP_160_4279 (protein)
chain: SEKLLELAEELEEDREEILSLVDEISAEEVRTLAVTDLGSILLEAIDLELLSDEEEDELAKIIDDLDAELAAAADASPAERRAIITRHYDKAIELLRKAA
B24: GBRAP_52_6358 (protein)
chain: ALEEALALLREALAAVAAGDEEEARAILEELVATYSEETILAAFERLAEEVADKDVATAEALLETALLLADVMDEAGRDPAVADDIEAIAARTYMAVKAK
B25: GBRAP_48_5840 (protein)
chain: EEEKREKAIEEILKIIKETAELLEEAKEEGLSEAAFEAILIDAAEEIKEVLEKYLGLGEEFEKLPLEEQLAIVEELVKTYKEEGEEATRKKIKEFIEKLE
B26: GBRAP_186_5371 (protein)
chain: EEEAEKEIEEFIDEAAKKGYVISGVLEVKEFTEEAKKKIFDELEALAEFSAEFGYKGALIIKSTVSEEEFEELKKFVEEKRDELSKETGAEVEVKIVHVK
B27: GBRAP_78_6619 (protein)
chain: ETKEKIIELLDRARDRMREIARREPEVRDLANEAAVLVGTAILMVDTGEESKEEIIEELEEALKVAKELLERLEGRDEESVKLAKEAIEDLKKAIELVKK
B28: GBRAP_160_4698 (protein)
chain: TATAEKLKAFVKEEFEKAKEEIEGESREQRAVILAGTGGEILMELVEDPNATDELEDEVLAIFDDAVATLLANPNLTLEETKALIDEVEAKVLAAIDKHL
B29: GBRAP_166_4925 (protein)
chain: MIEEKVEEARKRLEEVIREGRADPSLTDGQITAAMAYEVAEMLKDIEDEEEKLAVVEEGLRLAKEEGLDPRRLATLTASLYGFSDEERERIDEITEKILA

Each binder was assayed against GABARAP, O95166 (assay: median log2 fold change of GCK-ALFA target abundance (FLAG IP / Myc IP barcode read proportion) (log2 ratio); each designed protein is fused to an ALFA-tag nanobody in HEK293 cells to bring the named protein to FLAG-tagged glucokinase (GCK); Myc marks an untargeted standard; higher = target protein stabilised (more abundant)). Settings: target protein: 3xFLAG-MCP-GCK-ALFA reporter; HEK293 landing pad (RPLP).
Procedure, shortened: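 HEK293 landing-pad cells received a recombined binder library fused to the ALFA nanobody and were induced with 2 μg mL^−1 doxycycline, then transfected with a plasmid encoding a FLAG-tagged target and a Myc-tagged standard. Lysates were collected after 48 h for anti-FLAG and anti-Myc immunoprecipitation, and the circular RNA barcodes were reverse transcribed, amplified and sequenced. Target abundance for each binder is the median log2 ratio of FLAG to Myc barcode read proportions. Barcodes had to reach a proportion of at least 10^−7 in both replicates, each binder needed at least 3 barcodes per replicate, a pseudocount of 10^−6 was applied, and the two replicates were pooled.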

Chain of GABARAP, O95166 (O95166 whole entry, the tested form may be a part): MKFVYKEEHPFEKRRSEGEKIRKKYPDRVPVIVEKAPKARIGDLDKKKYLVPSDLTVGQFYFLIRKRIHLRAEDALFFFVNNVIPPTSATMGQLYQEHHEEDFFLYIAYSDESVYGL

| Binder | median log2 fold change |
| --- | --- |
| B1 | 0.451 |
| B2 | 0.0601 |
| B3 | -0.612 |
| B4 | 0.303 |
| B5 | 0.095 |
| B6 | 0.296 |
| B7 | 0.0131 |
| B8 | -0.102 |
| B9 | 0.239 |
| B10 | -0.298 |
| B11 | -0.0168 |
| B12 | -0.643 |
| B13 | 0.274 |
| B14 | 0.142 |
| B15 | -0.0191 |
| B16 | -0.601 |
| B17 | 0.0824 |
| B18 | 0.195 |
| B19 | 0.0906 |
| B20 | 0.0273 |
| B21 | -0.692 |
| B22 | 0.209 |
| B23 | -0.493 |
| B24 | -0.632 |
| B25 | -0.364 |
| B26 | 0.163 |
| B27 | 0.338 |
| B28 | -0.69 |
| B29 | 0.302 |
